Screens deposited in PubChem by University of Kansas High Throughput Screening Laboratory.
Pf apPOL block = Pf-apPOL inhibitors, biochemical, fluorescence | actives 0.25% (n = 210,000) | Recombinant Pf-apPOL, molecular beacon fluorescence, 1.5 h | Plasmodium falciparum apicoplast DNA polymerase (apPOL) | inhibition, % at 10 µM
mHTT CaM bind = mutant huntingtin-calmodulin interaction inhibitors – biochemical, AlphaScreen, primary screen. P42858. AlphaScreen His-mHTT/GST-CaM binding, luminescence. inhibition, % at 15 µM. actives 3.6% (n = 190,000)
Target sequence (P42858 whole entry, looked up, change not shown): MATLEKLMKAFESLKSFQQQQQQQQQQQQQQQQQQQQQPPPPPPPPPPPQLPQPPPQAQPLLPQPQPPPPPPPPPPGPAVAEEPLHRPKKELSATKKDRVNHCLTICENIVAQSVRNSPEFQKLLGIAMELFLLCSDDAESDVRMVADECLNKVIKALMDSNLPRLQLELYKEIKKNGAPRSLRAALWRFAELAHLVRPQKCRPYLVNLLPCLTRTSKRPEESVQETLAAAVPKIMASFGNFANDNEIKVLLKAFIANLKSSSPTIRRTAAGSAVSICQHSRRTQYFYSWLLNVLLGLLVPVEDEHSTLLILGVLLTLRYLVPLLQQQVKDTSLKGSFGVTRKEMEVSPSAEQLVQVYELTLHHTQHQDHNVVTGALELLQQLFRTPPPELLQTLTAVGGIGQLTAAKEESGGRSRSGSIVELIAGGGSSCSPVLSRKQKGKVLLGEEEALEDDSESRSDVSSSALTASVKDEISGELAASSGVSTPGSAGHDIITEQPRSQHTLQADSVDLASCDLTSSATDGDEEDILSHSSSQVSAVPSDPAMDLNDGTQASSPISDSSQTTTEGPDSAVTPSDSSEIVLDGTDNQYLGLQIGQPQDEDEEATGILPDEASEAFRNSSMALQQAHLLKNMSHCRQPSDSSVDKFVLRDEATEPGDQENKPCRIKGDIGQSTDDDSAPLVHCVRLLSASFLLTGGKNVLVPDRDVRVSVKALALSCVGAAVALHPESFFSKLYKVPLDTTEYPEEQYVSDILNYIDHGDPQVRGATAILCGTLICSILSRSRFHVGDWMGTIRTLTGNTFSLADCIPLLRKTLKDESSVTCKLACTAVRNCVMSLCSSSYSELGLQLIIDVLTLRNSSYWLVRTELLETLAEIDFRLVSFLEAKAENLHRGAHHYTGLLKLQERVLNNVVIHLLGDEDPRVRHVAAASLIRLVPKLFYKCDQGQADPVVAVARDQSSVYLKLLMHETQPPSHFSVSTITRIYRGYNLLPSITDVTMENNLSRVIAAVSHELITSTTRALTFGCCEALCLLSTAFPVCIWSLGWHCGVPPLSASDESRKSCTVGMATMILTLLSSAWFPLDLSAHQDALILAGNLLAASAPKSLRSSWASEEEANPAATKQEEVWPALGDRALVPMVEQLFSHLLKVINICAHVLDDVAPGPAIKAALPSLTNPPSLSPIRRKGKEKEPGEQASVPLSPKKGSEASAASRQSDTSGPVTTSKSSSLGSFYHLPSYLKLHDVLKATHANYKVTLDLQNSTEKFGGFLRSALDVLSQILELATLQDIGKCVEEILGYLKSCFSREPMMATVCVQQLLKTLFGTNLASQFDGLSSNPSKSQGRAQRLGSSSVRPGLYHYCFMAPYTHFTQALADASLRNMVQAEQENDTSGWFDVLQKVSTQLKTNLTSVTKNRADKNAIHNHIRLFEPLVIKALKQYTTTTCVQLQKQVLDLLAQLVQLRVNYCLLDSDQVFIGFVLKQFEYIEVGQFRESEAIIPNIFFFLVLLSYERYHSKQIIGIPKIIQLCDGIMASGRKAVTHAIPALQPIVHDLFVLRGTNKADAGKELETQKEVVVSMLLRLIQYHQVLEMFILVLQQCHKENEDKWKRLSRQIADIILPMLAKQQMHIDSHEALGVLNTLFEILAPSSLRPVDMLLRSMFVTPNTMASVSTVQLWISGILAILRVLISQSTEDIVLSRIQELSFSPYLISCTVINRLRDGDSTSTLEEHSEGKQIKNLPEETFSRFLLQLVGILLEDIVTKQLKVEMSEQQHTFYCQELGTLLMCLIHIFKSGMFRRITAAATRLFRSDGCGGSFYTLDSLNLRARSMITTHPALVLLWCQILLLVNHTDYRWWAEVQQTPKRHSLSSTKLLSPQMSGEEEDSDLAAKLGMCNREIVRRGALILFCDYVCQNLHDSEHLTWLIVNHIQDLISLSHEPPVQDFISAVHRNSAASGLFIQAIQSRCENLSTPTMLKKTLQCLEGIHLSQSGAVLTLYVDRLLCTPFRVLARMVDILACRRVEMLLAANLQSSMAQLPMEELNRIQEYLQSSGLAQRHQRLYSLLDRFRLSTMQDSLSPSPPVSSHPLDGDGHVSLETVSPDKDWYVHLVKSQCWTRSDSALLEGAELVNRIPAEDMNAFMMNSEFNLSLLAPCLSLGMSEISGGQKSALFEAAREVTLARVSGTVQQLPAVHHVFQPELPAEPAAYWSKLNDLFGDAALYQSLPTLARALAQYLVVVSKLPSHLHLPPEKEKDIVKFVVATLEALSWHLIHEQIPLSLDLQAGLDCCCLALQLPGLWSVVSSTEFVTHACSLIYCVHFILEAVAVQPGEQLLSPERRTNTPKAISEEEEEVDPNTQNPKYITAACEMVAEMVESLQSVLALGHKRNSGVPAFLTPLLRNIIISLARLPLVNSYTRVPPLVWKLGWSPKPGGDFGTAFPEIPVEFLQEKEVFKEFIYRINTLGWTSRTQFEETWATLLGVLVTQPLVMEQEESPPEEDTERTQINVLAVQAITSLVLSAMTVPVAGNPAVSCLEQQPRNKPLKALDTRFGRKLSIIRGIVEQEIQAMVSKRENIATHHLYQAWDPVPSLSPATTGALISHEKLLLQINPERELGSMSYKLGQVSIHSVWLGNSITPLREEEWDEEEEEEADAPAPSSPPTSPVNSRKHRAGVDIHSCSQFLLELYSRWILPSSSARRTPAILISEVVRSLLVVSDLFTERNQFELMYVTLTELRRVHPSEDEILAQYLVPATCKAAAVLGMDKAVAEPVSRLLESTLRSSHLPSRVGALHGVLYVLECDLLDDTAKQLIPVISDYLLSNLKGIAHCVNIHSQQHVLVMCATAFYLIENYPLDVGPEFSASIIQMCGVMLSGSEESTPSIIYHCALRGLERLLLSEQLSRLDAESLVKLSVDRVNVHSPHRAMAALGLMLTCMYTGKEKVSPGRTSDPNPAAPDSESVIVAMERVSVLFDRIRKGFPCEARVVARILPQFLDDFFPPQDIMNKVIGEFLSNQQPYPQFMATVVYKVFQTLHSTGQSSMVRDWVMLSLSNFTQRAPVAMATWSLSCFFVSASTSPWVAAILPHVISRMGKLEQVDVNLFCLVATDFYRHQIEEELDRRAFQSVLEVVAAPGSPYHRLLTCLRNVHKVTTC
A number is an active result; . = inactive; / = no result given. The entries come from a sample that favours hits as a whole. Rule as the data show it: active = inhibition above about 50%; inactive = the rest.

SMILES	Pf apPOL block	mHTT CaM bind
COc1ccc(C(=O)Nc2ccc(N3CCCC3)cc2)cc1OC	.	.
Cc1ccc2nc(NC(=O)C3CC(=O)N(CCc4c[nH]c5ccc(C)cc45)C3)sc2c1 (centres undefined)	.	87.9
N#CCOc1nc(-c2ccccc2)cc(-c2ccco2)c1C#N	.	/
CCC(=O)N1CCc2sc(C(=O)N3CCN(CC)CC3)cc2C1	.	.
CC1=NS(=O)(=O)N(C)C=C1C(=O)OCC(C)C	.	.
C=CCOc1ccccc1/C=C1/C(=O)N(c2ccc(Cl)c(Cl)c2)N=C1C	.	.
COc1ccc(C2CC3(O)CC(C#N)(C(=O)N3)C2(C#N)C#N)cc1 (centres undefined)	.	.
CC(=O)N1CCN(CC(=O)N2N=C(c3ccccc3)CC2c2ccc(F)cc2)CC1 (centres undefined)	.	.
Cc1c(Cc2ccccc2)sc(NC(=O)C(F)(F)F)c1C(N)=O	.	.
Cn1cc(C(=O)Nc2ccc3c(c2)CCC3)c2ccccc2c1=O	.	50
O=C(NCCc1cscn1)C1CSCN1C(=O)COc1ccccc1 (centres undefined)	.	.
Cc1ccc(C(=O)N2CCC(n3c(-c4ccco4)nc4cccnc43)C2)cc1 (centres undefined)	.	.
Cc1ccccc1-n1c(O)c(C2=c3cc(Br)ccc3=NC2=O)sc1=O	.	63.0
N#CC1=C(N)Oc2n[nH]c(-c3ccccn3)c2C1c1ccc(O)cc1 (centres undefined)	.	80
CC(=O)Nc1ccc(SCCN2CCN(CCc3ccccc3)CCC2=O)cc1	.	.
O=C(c1ccc(C(F)(F)F)s1)N1CCN(c2nc(CN3CCCCC3)cs2)CC1	.	.
COc1cc(C2CC(=O)Nc3n[nH]c(-c4ccccc4)c32)ccc1O (centres undefined)	.	54
CCC(CO)NC(=O)C(=O)Nc1ccccc1SC (centres undefined)	.	.
CC1=NN(c2ccccc2)C(=O)/C1=C/c1ccc(N)cc1	.	57.0
CN(C)CCCNC(=O)c1ccc(/C=N/O)[n+](C)c1	.	.
COc1ccc(CNc2cccc(F)c2)cc1Br	.	.
CCOc1ccc(C2OC(=O)Cc3cc(OCC)c(OCC)cc32)cc1OCC (centres undefined)	.	.
Cc1ccc(N2C(=O)CSC2c2ccc3c(c2)OCO3)cc1Cl (centres undefined)	.	.
COc1cccc(NC(c2ccccn2)c2ccc3cccnc3c2O)c1 (centres undefined)	.	99.0
O=C(CSc1nnc(-c2ccco2)c(-c2ccco2)n1)Nc1ccc(Cl)cc1	.	99.0
SMILES	Pf apPOL block	mHTT CaM bind
Cc1nc(CCNC(=O)C2CCN(C(=O)c3ccc(Cl)cc3)CC2)cs1	.	.
O=C(NCc1cc(F)ccc1F)c1cc2c(s1)CN(C1CC1)C2	.	.
O=C(NCCNC(=O)c1ccc(F)c(F)c1)c1ccc(NC(=O)c2ccc(F)cc2)cc1	.	69
O=C(NCc1ccc2c(c1)OCO2)c1ccc(N2CCNC(c3ccccc3)C2)nc1 (centres undefined)	.	.
COc1ccc2c(c1)NC1(CCN(C(=O)COc3ccc(F)cc3)CC1)c1cccn1-2	.	96.0
CCn1cc2c(c1-c1ccccc1)c(=O)n(C)c(=O)n2C	.	.
COc1cc(S(=O)(=O)NCc2cccnc2)c(C)cc1Br	.	.
CCN(Cc1ccccc1)S(=O)(=O)c1ccc(C(=O)Nc2nnc(CSC)o2)cc1	.	.
O=C(c1ccsc1)N1CC(c2nc(-c3cccc(Cl)c3)no2)C1	.	.
O=C(NC1CC(=O)N(Cc2ccccc2)C1)c1ccccc1 (centres undefined)	.	.
CCN1c2cc(C)ccc2-n2cccc2C12CCN(C(=O)NCc1ccccc1)CC2	.	81
CC(CCC(=O)N=Nc1c(O)[nH]c2ccc(Br)cc12)C1CCC2C3C(O)CC4CC(O)CCC4(C)C3CCC12C (centres undefined)	.	63.2
CCOCCCNC(=O)CCc1nc2ccccc2n(Cc2ccccc2C)c1=O	.	.
COc1ccc(S(=O)(=O)N2CCCC(C)(C(=O)NCc3ccc(F)cc3)C2)cc1 (centres undefined)	.	.
COc1ccc(-n2cc(C(=O)N3CCN(c4ccc(F)cc4)CC3)c3ccccc3c2=O)cc1	.	78
c1ccc(CN[C@H]2CCC23CCC(c2ccccc2)CC3)cc1 (some centres undefined)	.	.
CCOc1ncccc1CNC(=O)C1CCN(C(C)=O)CC1	.	.
Cc1ccc(C2C3=C(CC(C)(C)CC3=O)N=C3c4ccccc4C(=O)C32)cc1 (centres undefined)	.	62
O=C(Nc1cccc(Cl)c1)NC1CC1	.	.
COc1ccc(C(CCN2CCCC2)c2c(O)cc(OC)cc2OC)cc1 (centres undefined)	.	.
Cc1nc2cc(N3CCCC(C(=O)N4CCCCCC4)C3)cnc2nc1C (centres undefined)	.	.
c1ccc(CN2CCCC(c3n[nH]c(C4CC4)n3)C2)nc1 (centres undefined)	.	95
COc1ccccc1Cc1noc(C2CN(C(=O)C(C)(C)Oc3ccc(Cl)cc3)C2)n1	.	70.3
O=[N+]([O-])/C(C(Cl)=C(Cl)Cl)=C(\NC1CC1)Sc1ccccc1	.	.
Cc1noc(C)c1C1CCCN1Cc1ccc(C(F)(F)F)cc1 (centres undefined)	.	.
SMILES	Pf apPOL block	mHTT CaM bind
c1cnc(-c2n[nH]c(C3CCN(CC4CCCCC4)CC3)n2)cn1	.	.
O=C(CN1C(=O)CC(c2ccccc2)=Nc2cccnc21)Nc1ccccc1Cl	65	.
O=C(c1ccco1)N1CCC(c2nc(-c3ccc(F)cc3)n[nH]2)CC1	.	.
Fc1ccccc1C1C=C(c2cccc(Br)c2)Nc2nnnn21 (centres undefined)	.	.
COc1ccc(CC(=O)N2CC3CC2CC3NC(=O)c2ccccc2)c(Cl)c1 (centres undefined)	.	.
Cc1c(Cl)c([N+](=O)[O-])nn1CCCC(=O)N(Cc1ccccc1)Cc1ccccc1	.	84
CC(C)CC(=O)N1C(C(=O)NCc2cccnc2)COC12CCCCC2 (centres undefined)	.	.
COc1ccc(NC(=O)CSc2nccn2C)cc1	.	.
Cc1ccccc1OCC(=O)N1CCCC2(C1)Nc1ccccc1NC2=NC(C)(C)C (centres undefined)	.	75
COC(C(=O)Nc1cccc(C(C)=O)c1)c1ccccc1 (centres undefined)	.	.
COc1ccc(C=C2Oc3c(ccc4c3CN(Cc3ccco3)CO4)C2=O)c(OC)c1OC	.	66
Cc1nc(-c2cn(C(C)C)c3ncccc23)sc1C(=O)Nc1ccc(F)cc1	.	100.3
C=CCc1ccccc1OCC(O)CN1CCN(c2ccccc2F)CC1 (centres undefined)	.	.
COc1ccc(N(CC(=O)Nc2ccc(F)cc2F)S(=O)(=O)c2ccccc2)c(OC)c1	.	.
COc1ccc(N2CCN(C(=O)c3ccc4c(c3)N(C)C(=O)C3CCCCN43)CC2)cc1 (centres undefined)	.	.
CC(C)(C)c1ccc(OCNC(=O)c2ncn[nH]2)cc1	.	73.0
COc1ccc(Nc2cc(-n3cccn3)ncn2)cc1	.	.
CC1(C)CC(=O)C2=C(C1)OC(N)=C(C#N)C2c1ccc(Cl)c(Cl)c1 (centres undefined)	.	.
COc1ccccc1NC(=O)c1cc2c(n1C)CCN(Cc1cccc(C)c1)C2	.	63.2
Cn1nc(C(=O)NCc2ccc(Cl)cc2)c2c1CCN(C(=O)CC1CCCC1)C2	.	.
